Consider 40 compounds from PubChem BioAssay (NCI).

The panel holds about 83,000 compounds, 20% with a hit somewhere; the sample as a whole holds those more often.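 Interpretation: 100, growth as untreated; towards 0, rising growth inhibition; 0, no net growth; 0 to -100, cell death. Compounds scoring below 10 were considered active.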 Activity calls are given as the source filed them.

The test concerns MDA-MB-435 melanoma. Kind of test: NCI-60 one-dose screen, 48 h (100 = growth as untreated, 0 = no growth, -100 = all killed). The following applies: 10 µM. On the procedure: Growth inhibition of the MDA-MB-435 human Melanoma tumor cell line is measured as a screen for anti-cancer activity. Cells are grown in 96 well plates and exposed to the test compound for 48 hours. Compounds are tested at a single concentration, which is 10^-5 M for most compounds. The reported endpoint is percent growth (GI% or GIPRCNT), where numbers from 0 - 100% represent growth inhibition, and numbers from -100% - 0 represent cell death. For example, a value of 40 represents 60% growth inhibition. A value of 0 means no net growth occurred over the course of the experiment. A value of -40 indicates 40% of cells at the beginning of the experiment died by the end of the experiment. A value of -100 means all cells are dead at the end of the experiment.
NCI-60 Human Tumor Cell Lines Screen was performed using the standard one-dose NCI protocol, which is described in more detail at https://dtp.cancer.gov/discovery_development/nci-60/default.htm.
Compounds with GIPRCNT values below 10 were considered active. Activity score was based on GIPRCNT using the following formula: […]
Score is 0 for GIPRCNT values of 100 or above, 50 for GIPRCNT values of 0, and 100 for GIPRCNT values of -100.
On to `CCCCCCCO`, for which the growth is 114% (inactive).
The result for `CC(C)COC(=O)COC(=O)OCCOCCOC(=O)OCC(=O)OCC(C)C` reads 119% (inactive); that for `CCCNC(=O)c1ccc(S(N)(=O)=O)cc1`, 117% (inactive); that for `Cc1ccc(S(=O)(=O)O)c(C)c1`, 107% (inactive).
In the case of `Cc1ccccc1N=C(c1ccccc1)C1C(=O)c2ccccc2C1=O`, the growth is 27% (inactive).
As to `COc1cc(/C=C/C(=O)c2ccccc2)cc(OC)c1OC`, the growth was 13.7% (inactive).
The result for `O=[N+]([O-])c1ccc(O)c(S(=O)(=O)O)c1` reads 109% (inactive).
As for `COc1ccccc1C1OC2=Nc3cc(C)c(C)cc3NC2C1=O` (stereo not given), the figure is 82.5% (inactive); as for `FC(F)(F)c1ccc2c(c1)N(CCCN1CCN(C3CC3)CC1)c1ccccc1S2`, 57.7% (inactive).
Regarding `O=C(O)c1cccc([N+](=O)[O-])c1O`, the growth is 101% (inactive).
As for `COc1ccccc1N1CCN(C(=S)Nc2ccccc2)CC1`, the figure is 102% (inactive).
The result for `Nc1ccc(N=Nc2ccc(O)cc2)c(N)n1` reads 69.3% (inactive); that for `Cc1cc(=O)cc(C)n1-c1ccccc1`, 110% (inactive).
As for `CCCCNC1(C#N)CCN(Cc2ccccc2)CC1`, the figure is 97.5% (inactive); as for `NC(=O)c1ccc(N=C(N)N=C(N)N)cc1`, 85% (inactive); as for `CC(C)NC(=O)OCc1c(COC(=O)NC(C)C)c(-c2ccc(Cl)c(Cl)c2)n2c1SCC2`, 67.2% (inactive).
Take `S=C1NCc2cncnc2N1`: the growth is 101% (inactive).
As for `Cc1ccc(C)n1-c1ccsc1C(=O)NNC(=O)CCl`, the figure is 92.1% (inactive).
As for `CCOC(=O)Nc1cc2c(c(N)n1)N=C(c1ccccc1)CO2`, the figure is 4.31% (active); as for `COc1cc(C(=O)N/N=C/c2cccc([N+](=O)[O-])c2)cc(OC)c1OC`, 1.31% (active).
The result for `NC(=S)NN=C1CCCC1` reads 103% (inactive).
Turning to `CCOC(=O)CNN`, the growth is 108% (inactive).
Turning to `CCOC(=O)c1[nH]c(C)c(C(=O)O)c1C`, the growth is 110% (inactive).
As to `C#C[C@H]1CCCCCC1O` (stereo not given in full), the growth is 109% (inactive).
As for `COc1ccc2c(c1)CCc1c-2n[nH]c1-c1[nH]nc2c1CCc1cc(OC)ccc1-2`, the figure is -5.37% (active); as for `Oc1ccc2c(c1)OCC1(O)Cc3cc(O)c(O)cc3C21` (stereo not given), 92.3% (inactive).
The result for `O=[N+]([O-])c1ccc(Cl)c(S(=O)(=O)O)c1` reads 117% (inactive); that for `CCC(=O)Oc1ccc(OC)cc1`, 106% (inactive).
The result for `COc1cc(CN)ccc1O` reads 99.5% (inactive).
Regarding `c1ccc(Sc2ccccc2)cc1`, the growth is 99.6% (inactive).
As to `CC(C)C(C#N)(C(C)C)C(C)C`, the growth was 96.3% (inactive).
With `CCOC(=O)C(O)C(O)C(=O)OCC` (stereo not given), the growth is 108% (inactive).
As for `CC(C)=NNc1ccc([N+](=O)[O-])cc1[N+](=O)[O-]`, the figure is 84.2% (inactive); as for `CN(C)c1nc2c([nH]1)c(=O)n(C)c(=O)n2C`, 111% (inactive).
As for `Cc1nc2ccccc2c(C(=O)O)c1O`, the figure is 112% (inactive); as for `CCOC(=O)CSc1c([N+](=O)[O-])ncn1C`, 101% (inactive); as for `Cc1ccc(CCCC(=O)O)c(C)c1`, 100% (inactive).
As for `Cc1cc(O)ccc1O`, the figure is 97.7% (inactive); as for `OCc1ccc(-c2ccc(-c3ccc(CO)s3)o2)s1`, 38% (inactive).
As for `O=c1[nH]cc(Cl)cc1O`, the growth is 76.4% (inactive).
